Screens deposited in PubChem BioAssay by National Center for Advancing Translational Sciences (NCATS).
Rows were chosen to be rich in hits. Some 19% of all compounds tested hit in one or more screens of this group.
uPA generation = blocks generation of uPA at the cell surface; AID 540303; actives 0.31% (n = 330,000); Potency, µM (top dose mostly 38.3 µM), inactives show top-dose activity change, negative = inhibition, hits mostly inhibitors; cell surface uPA generation assay, qHTS; active means well fitted inhibition curve with a large enough effect; inconclusive means small, poorly fitted or top-dose-only effect; inactive means no such curve, though single readings can be large or run the other way; tested in mouse RAW 264.7 cells; further: potency means the concentration at half of the fitted maximal effect; nearly all actives have a fitted effect of over 55% in size
TDP1 cell CPT = growth inhibition of DT40 Tdp1-/-;hTDP1 cells with camptothecin (screen for TDP1 inhibitors) | chicken DT40 Tdp1-/-;hTDP1 cells + 20 nM CPT, ATP luminescence, 48 h | Potency, µM (series often up to 46.2 µM), inactives show top-dose activity change, negative = growth inhibition, usual class: inhibitors | actives 12% (n = 420,000) | AID 686979; further: potency means the concentration at half of the fitted maximal effect; nearly all actives have a fitted effect of over 55% in size
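Chicken DT40 Tdp1-/- cells complemented with human TDP1, 400 cells/well, exposed to compounds plus 20 nM camptothecin for at least 48 h at 37 C; viability read as ATP content by CellTiter-Glo luminescence.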
IL-1B inflam inh = blocks inflammasome-driven IL-1 beta release; THP-1 LPS/ATP IL-1B secretion, AlphaLISA, 16 h; active compounds read low; activity change, % at 57.5 µM; actives 4.7% (n = 360,000); AID 743279; in the data active means activity change below about -50%; inconclusive means mostly about -30% to -49%
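Secreted IL-1B measured by AlphaLISA bead assay after 16 h compound exposure of THP-1 cells; compounds (final up to 57.5 uM) added 1 h before LPS (250 ng/mL) and ATP (1.25 mM) stimulation; lower signal means less secretion.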
HT1080 IDH1KD tx = HT-1080 IDH1 knockdown cell toxicity (counter line). HT-1080 IDH1 knockdown viability, ATP luminescence, 48 h. Potency, µM (titrated, usually from 46.1 µM), for inactives: at the highest dose activity, negative = toxicity, usual class: cytotoxic. actives 2% (n = 360,000). AID 686971;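 further: potency means the concentration at half of the fitted maximal effect; 0% = DMSO wells and -100% = cell-free medium wells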
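In this qHTS, HT-1080 cells depleted of IDH1 are exposed for 48 h at 37 °C to compound titrations. Toxicity is scored from CellTiter-Glo luminescence, with DMSO as full viability and medium alone as none.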
HT1080NT lethal = kills 2HG-producing HT-1080-NT fibrosarcoma cells; actives 1.6% (n = 360,000); HT-1080-NT fibrosarcoma viability, CellTiter-Glo ATP luminescence, 48 h; Potency, µM (doses to about 46.1 µM), without a hit: top-dose activity, negative = less viability, actives largely listed as cytotoxic; AID 686970;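 further: NT is the 2HG producing partner of a matched IDH1 knockdown line; potency means the concentration at half of the fitted maximal effect; 0% = DMSO-treated cells and -100% = media-only wells without cells; nearly all actives have a fitted effect of over 55% in size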
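Compounds were tested in concentration-response format on HT-1080-NT cells for 48 hours at 37 degrees C. Cell viability came from CellTiter-Glo luminescence; curves were classified by r2, response magnitude and activity.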
DT40 TDP1 no CPT = qHTS for Inhibitors of human tyrosyl-DNA phosphodiesterase 1 (TDP1): qHTS in cells in absence of CPT | DT40 Tdp1-/- hTDP1 cells, no CPT, ATP luminescence, 48 h | Potency, µM (titrated, usually from 46.2 µM), for inactives: at the highest dose activity change, negative = growth inhibition, actives largely listed as inhibitors | AID 686978, 2013 | actives 15% (n = 420,000); further: potency means the concentration at half of the fitted maximal effect; nearly all actives have a fitted effect of over 55% in size
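Camptothecin absent (DMSO only). Human TDP1-complemented DT40 knockout cells, 400 cells/well, 37 °C for minimum 48 hr; ATP measured via CellTiter-Glo, 30 min dark incubation, luminescence.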
* hit, by the source's call; [ ] = remark or other dose. Unless noted, the call rests on the fitted dose curve; in most records, active means well fitted curve in the direction sought with a large enough effect; inconclusive means small, poorly fitted or top-dose-only effect, or another doubt; inactive means no such curve, though single readings can be large; an effect the other way counts as inactive or inconclusive. Unless noted, on the % scale 0 is the no-effect control and ±100 the full control effect.

COc1ccc(C)cc1NC(=O)/C=C/c1ccc(OC)c(S(=O)(=O)N2CCOCC2)c1 was read as uPA generation -13%, TDP1 cell CPT -25%, IL-1B inflam inh -21, HT1080 IDH1KD tx -3%, HT1080NT lethal 3%[9.24 µM] and DT40 TDP1 no CPT -1%.
Screening Cc1ccc2c(c1)N(CC(=O)NCc1ccccc1Br)C(=O)c1cccnc1O2 returned TDP1 cell CPT inconclusive and DT40 TDP1 no CPT -26%.
For O=C(Cc1c(F)cccc1Cl)NNC(=O)c1ccc(Br)s1 the results were uPA generation 6%, TDP1 cell CPT 8%, IL-1B inflam inh 16, HT1080 IDH1KD tx 1%, HT1080NT lethal 8% and DT40 TDP1 no CPT 15%.
`COc1cccc(CN2CCC2(C)C(=O)Nc2ccc3c(c2)OCO3)c1F` (stereo not given) gave TDP1 cell CPT 23µM*, IL-1B inflam inh -28, HT1080 IDH1KD tx inconclusive, HT1080NT lethal -9% and DT40 TDP1 no CPT inconclusive.
Screening Cc1ccc(NC(=O)N2CCN(c3cc(-c4noc(C)n4)ccc3C)CC2)c(C)c1 returned TDP1 cell CPT -5% and DT40 TDP1 no CPT 1%.
For O=C1C(Nc2ccccc2)=C(N2CCCCC2)C(=O)c2ccccc21 the results were uPA generation -5%, TDP1 cell CPT 18µM*, IL-1B inflam inh -3, HT1080 IDH1KD tx inconclusive, HT1080NT lethal inconclusive and DT40 TDP1 no CPT 9.2µM*.
Screening Cn1c(SCC(=O)NC2CC2)nnc1-c1cccs1 returned uPA generation -5%, TDP1 cell CPT -12%, IL-1B inflam inh -13, HT1080 IDH1KD tx 3%, HT1080NT lethal -3% and DT40 TDP1 no CPT -6%.
C[C@@H]1C[C@H]2[C@@H]3C[C@H](F)C4=CC(=O)C=C[C@]4(C)[C@@]3(Cl)[C@@H](O)C[C@]2(C)[C@H]1C(=O)COC(=O)C(C)(C)C was read as uPA generation -26%, TDP1 cell CPT -22%, IL-1B inflam inh inconclusive, HT1080 IDH1KD tx inconclusive, HT1080NT lethal inconclusive and DT40 TDP1 no CPT inconclusive.
For COc1ccc(C2=NN(S(C)(=O)=O)C(c3ccc4nccnc4c3)C2)cc1 (stereo not given) the results were uPA generation 11%, TDP1 cell CPT inconclusive, IL-1B inflam inh 5, HT1080 IDH1KD tx -5%, HT1080NT lethal 0% and DT40 TDP1 no CPT -21%.
For OCCNc1nc(SCc2ccccc2)nc2sc3c(c12)CCC3 the results were uPA generation 3%, TDP1 cell CPT inconclusive, IL-1B inflam inh -14, HT1080 IDH1KD tx -28%, HT1080NT lethal -14% and DT40 TDP1 no CPT 15µM*.
CC(C)(CC(=O)OCC(=O)Nc1ccccc1F)CC1=NS(=O)(=O)c2ccccc2N1 was read as uPA generation 0%, TDP1 cell CPT 23µM*, IL-1B inflam inh 0, HT1080 IDH1KD tx -4%, HT1080NT lethal 1% and DT40 TDP1 no CPT 13µM*.
Screening O=C(C1CCN(c2ncnc3c2nc2n3CCCCC2)CC1)N1CCN(c2ccccc2F)CC1 returned uPA generation 17%, TDP1 cell CPT inconclusive, IL-1B inflam inh -8, HT1080 IDH1KD tx -24%, HT1080NT lethal inconclusive and DT40 TDP1 no CPT 21µM*.
Screening Cc1cc2nc(-c3cccc(NC(=O)CSc4ccc(Cl)cc4)c3)oc2cc1C returned TDP1 cell CPT 16µM* and DT40 TDP1 no CPT inconclusive.
Cc1cc(C(=O)COC(=O)Cc2n[nH]c(=O)c3ccccc23)c(C)n1-c1cccc(C(F)(F)F)c1 was read as uPA generation -7%, TDP1 cell CPT inconclusive, IL-1B inflam inh -12, HT1080 IDH1KD tx -1%, HT1080NT lethal 3% and DT40 TDP1 no CPT 16µM*.
`O=C(Nc1cccc(S(=O)(=O)N2CCOCC2)c1)c1ccccn1` gave uPA generation -87%, TDP1 cell CPT -5%, IL-1B inflam inh 34, HT1080 IDH1KD tx 9%, HT1080NT lethal 0% and DT40 TDP1 no CPT -8%.
`N#Cc1ccc(CN2CC3(CCN(C(=O)c4ccco4)CC3)C2)cc1` gave TDP1 cell CPT 12% and DT40 TDP1 no CPT -15%.
For O=C(O)c1cc2c(s1)-c1ccccc1OC2 the results were uPA generation 1%, TDP1 cell CPT -23%, IL-1B inflam inh 10, HT1080 IDH1KD tx -1%, HT1080NT lethal 2% and DT40 TDP1 no CPT -22%.
`COc1cccc(C(=O)Nc2ccc3nc(SCC(=O)N4CCOCC4)sc3c2)c1` gave TDP1 cell CPT 15µM* and DT40 TDP1 no CPT 13µM*.
For O=C(NCCc1c[nH]c2ccccc12)C(=O)NCC1OCCCN1S(=O)(=O)c1cc(F)ccc1F (stereo not given) the results were uPA generation 2%, TDP1 cell CPT -25%, IL-1B inflam inh 0, HT1080 IDH1KD tx -5%, HT1080NT lethal 10% and DT40 TDP1 no CPT inconclusive.
Screening Cc1ccc(CN2C[C@@H](Sc3nc(C)cc(C)n3)C[C@H]2C(=O)N2CCN(c3ccccc3F)CC2)cc1 returned TDP1 cell CPT -11%[9.04 µM] and DT40 TDP1 no CPT inconclusive.
Screening CCCc1nnc(SCC(=O)N2CCCC(C)C2)n1CCOC (stereo not given) returned uPA generation 3%, TDP1 cell CPT 3%, IL-1B inflam inh 8, HT1080 IDH1KD tx 1%, HT1080NT lethal 8% and DT40 TDP1 no CPT -1%.
Cc1ccc(-c2cc3nc(NCCc4ccncc4)n(C)c(=O)c3s2)cc1 was read as TDP1 cell CPT 23µM*, IL-1B inflam inh -1, HT1080 IDH1KD tx -21%, HT1080NT lethal inconclusive and DT40 TDP1 no CPT inconclusive.
O=c1cc(-c2ccco2)oc2c1ccc1ccccc12 was read as uPA generation -5%, TDP1 cell CPT -6%, IL-1B inflam inh -22, HT1080 IDH1KD tx 23%, HT1080NT lethal 9% and DT40 TDP1 no CPT -21%.
COc1cccc(CNC(=O)COc2cc3c(c4oc(=O)cc(C)c24)CCC(C)(C)O3)c1 was read as uPA generation -1%, TDP1 cell CPT 21µM*, IL-1B inflam inh -8, HT1080 IDH1KD tx -5%, HT1080NT lethal -1% and DT40 TDP1 no CPT 16µM*.
`Cc1cccc(NC(=S)NC2CC3CCCC(C2)N3Cc2cccs2)c1` (stereo not given) gave uPA generation inconclusive, TDP1 cell CPT 23µM*, IL-1B inflam inh -78*, HT1080 IDH1KD tx inconclusive, HT1080NT lethal inconclusive and DT40 TDP1 no CPT 23µM*.
